# Source: PubChem BioAssay
# In the library only some 4.6% were active in any assay of this set; here they are far more common.
# Tau fluor counter: counter-screen for tau fibril formation inhibitors. tau K18 P301L Alexa594 fluorescence, heparin fibrillization. Potency, µM (series often up to 57.7 µM), for the others: at the top dose activity change, negative = decrease. 0.93% of 280,000 active. AID 1463; note: potency is the fitted concentration of half-maximal effect; nearly all actives have a fitted effect of over 55% in size
#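 Human K18 P301L tau (15 uM unlabeled plus 0.24 uM Alexa 594-labeled, final) in 100 mM sodium acetate pH 7 was mixed with compound and 20 uM heparin and incubated 6 hr at 37 C.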
# Tau ThT inhib: blocks human tau fibril formation measured by thioflavin T | P10636 | recombinant tau K18 P301L (four-repeat tau fragment), heparin-induced fibrillization, ThT fluorescence | Potency, µM (highest dose often 57.4 µM), for inactives: at the highest dose activity, negative = inhibition, usual class: inhibitors | 2.1% of 270,000 active; note: potency is the fitted concentration of half-maximal effect; nearly all actives have a fitted effect of over 55% in size
# Target sequence (P10636 561-689 P618L limits assumed): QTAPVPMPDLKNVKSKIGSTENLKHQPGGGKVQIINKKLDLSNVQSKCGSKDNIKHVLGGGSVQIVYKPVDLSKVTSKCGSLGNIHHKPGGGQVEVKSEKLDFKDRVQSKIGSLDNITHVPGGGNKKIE
#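 In this qHTS, human K18 P301L tau is incubated with compound and heparin for 6 hr at 37 C, and Thioflavin T fluorescence then reports fibril load.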
# TRb-SRC2 inh: TRbeta-SRC2 interaction inhibition; Potency, µM (series often up to 106 µM), for inactives: at the top dose activity change, negative = inhibition, hits mostly inhibitors; TRbeta-SRC2 peptide binding, fluorescence polarization; receptor liganded with 1 µM T3; AID 1469; 0.065% of 280,000 active; P10828;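 note: potency is the fitted concentration of half-maximal effect; plate controls were bound peptide for no effect and peptide without receptor for full effect; nearly all actives have a fitted effect of over 50% in size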
#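 Human TRb ligand-binding domain (0.6 uM) is mixed with 20 nM Texas Red SRC2 peptide and 1 uM T3; after compound addition and 5 hr at ambient temperature, polarization is measured and normalized to unbound and bound controls.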
# Tau fibril FP: inhibitors of human tau fibril formation | P10636 | K18 P301L tau heparin fibrillization, Alexa594 FP, 6 h | Potency, µM (highest dose often 57.7 µM), for the others: at the highest dose activity, negative = inhibition, most hits filed as inhibitors | 0.39% of 280,000 active | AID 1468; note: potency is the fitted concentration of half-maximal effect; nearly all actives have a fitted effect of over 55% in size
#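 Quantitative HTS format: compounds meet 15 uM recombinant K18 P301L tau and Alexa 594-tau tracer in 100 mM sodium acetate pH 7; 20 uM heparin triggers fibrillization at 37 C over 6 hr; FP gives the signal.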
# PNC inhibitor: blocks assembly of the perinucleolar compartment; PC3M PTB-GFP, PNC prevalence imaging, 16 h; active compounds read low; activity change (PNC), negative = inhibition, % at 10 µM; 3.1% of 140,000 active; AID 2417;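 active = readout at or below -70, meaning at least 70% loss of cells showing the perinucleolar compartment, a nuclear body marking cancer cells; inconclusive = readout between -30 and a set limit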;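 note: plate controls were DMSO wells for no effect and camptothecin positive control wells for full effect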
#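 Compounds are pinned in duplicate onto adhered PC3M cells stably expressing GFP-tagged PTB and incubated 16 h at 37 C. Cells are then fixed, nuclei stained with Hoechst, and PNC-positive cells counted.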
# TR SRC2 fluor cs: counter-screen for TRb-SRC2 inhibitors: fluorescence interference; Potency, µM (series often up to 106 µM), without a hit: top-dose fluorescence change, negative = quenching; TRb/SRC2 Texas Red total fluorescence interference; 0.29% of 280,000 active; active = well fitted curve in either direction with a large enough effect; inconclusive = small, poorly fitted or top-dose-only effect; note: potency is the fitted concentration of half-maximal effect
#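 Human TRb ligand-binding domain at 0.6 uM with 20 nM Texas Red SRC2 peptide in Tris buffer containing 1 uM T3 and 5% DMSO, incubated with compound 5 h at ambient temperature. Total fluorescence (555/632 nm) calculated as parallel + 2 × perpendicular.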
# An asterisk follows results filed as active; ? = inconclusive; · = no result given; [ ] = dose if it differs, or a comment. Unless noted, calls come from the whole dose curve; as a rule, active = well fitted curve in the direction sought with a large enough effect; inconclusive = small, poorly fitted or top-dose-only effect, or another doubt; inactive = no such curve, though single readings can be large; an effect the other way counts as inactive or inconclusive. Unless noted, % is set by controls: 0 for no effect and ±100 for the full control effect.
SMILES,Tau fluor counter,Tau ThT inhib,TRb-SRC2 inh,Tau fibril FP,PNC inhibitor,TR SRC2 fluor cs
Cc1ccc(/C=C/C(=O)Nc2cccc3ncccc23)o1,-16%,?,-10%,-5%,0,-1%
Cc1c(C)n(C(=O)CN2CCC(C(N)=O)CC2)c2ccccc12,-2%,-1%,-9%,-2%,11,-2%
Cc1[nH]c2ccccc2c1C1=NNC(=Nc2ccc(F)cc2)SC1,11µM*[quencher],14µM*,-1%,?,-1,-1%
Cn1c(N)c(C(=O)COC(=O)c2cc(-c3ccco3)nc3ccccc23)c(=O)n(Cc2ccccc2)c1=O,?,13µM*,6%,?,?,-3%
CC1CCN(c2ccc(-c3cccc(NS(=O)(=O)c4ccc(F)cc4F)c3)nn2)CC1,-19%,-4%,-19%,-7%,·,8.9µM*[quencher]
Cc1ccc(C(=O)NCC(c2cccs2)S(=O)(=O)c2ccccc2)cc1C (stereo not drawn),-11%,0%,1%,0%,·,-2%
CCOC(=O)CSc1nc2c(c(=O)[nH]c(=O)n2C)n1CCCc1ccccc1,-5%,-11%,1%,5%,-108*,-3%
COc1ccc(C(=O)Nc2ccc3[nH]c(-c4cccc(OC)c4)cc(=O)c3c2)cc1,?,?,5%,-9%[81.3 µM],-119*,-6%
Cc1ccccc1Cn1cc(NC(=O)CSc2nc3c(c(C(F)(F)F)n2)CCc2ccccc2-3)cn1,-25%,-9%,-6%,-3%,9,-1%
COc1ccc(CCNC(=O)COc2ccc(S(=O)(=O)NC3CCCCC3)cc2Cl)cc1OC,-13%,-9%,-5%,11%,41,-1%
O=C(O)CCN1C(=O)/C(=C\c2ccncc2)SC1=S,4%,-20%,4%,2%,·,1%
COC(=O)C1=C(C)N=C2SC(C#N)=C(N)N2C1c1cc(OC)c(OC)c(OC)c1 (stereo not drawn),-9%,-17%,3%,2%,2,-4%
Cc1ccc(S(=O)(=O)N2CCCc3cc(NS(=O)(=O)c4cccc(Cl)c4)ccc32)cc1,?,5%,7%,?,·,-1%
O=[N+]([O-])c1ccc(N/N=C/c2c[nH]c3ccccc23)cc1,7.9µM*[quencher],3.2µM*,-1%,?,29,-5%
CCOc1ccc(NC(=O)c2oc3ccccc3c2NC(=O)c2cc3ccccc3o2)cc1,?,-3%,3%,?,·,-1%
CC(=O)c1cccc(Nc2nc(-c3ccccc3)cs2)c1,7.9µM*[quencher],?,-2%,?,·,-3%
Cc1c(N=C2C=CC(=O)c3ccccc32)c(=O)n(-c2ccccc2)n1C,4.5µM*[quencher],2.2µM*,-25%,7.9µM*,·,-23%
Cc1[nH][nH]c(=O)c1C(c1ccc(-c2ccc(C(=O)O)cc2)o1)c1c(C)[nH][nH]c1=O,-15%,11µM*,-27%,?,·,-5%
O=Cc1cnc(N2CCN(c3ccccc3)CC2)s1,-12%,?,-1%,-1%,·,-1%
CC1CCN(S(=O)(=O)c2ccc(C(=O)Nc3ccccc3-c3nc4ccccc4[nH]3)cc2)CC1,?,18%,-4%,28µM*,2,-1%
CC1=NN(c2ccc(Cl)cc2)C(=O)/C1=C\c1cccn1-c1ccc(S(N)(=O)=O)cc1,11µM*[quencher],7.1µM*,5%,11%,58,-9%
COc1cc(N=Nc2ccccc2C(=O)O)ccc1O,-12%,7.1µM*,6%,1%,·,0%
NC(=S)Cc1nc(-c2ccccc2)cs1,?,20µM*,-3%[53 µM],?,-15,-3%[53 µM]
C/C(=N\NC1=NCCN1)c1ccc(N)c([N+](=O)[O-])c1,-27%,20µM*,-1%,-6%,·,-2%
